One experiment concerns the target Albumin (Bos taurus) (UniProt P02769). The experiment is described as follows: compounds binding labelled BSA control protein – biochemical, small-molecule microarray, Alexa647 label, 635/667 nm fluorescence, artefact control for SMM control protein annotation, profiling panel (AID 1118).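 Further: score merges 667 nm emission intensity and signal-to-noise per printed compound spot.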 To be noted: BSA-A647 binding, fluorescence 635 nm, higher = more signal.
Experiment [1] in a line: probe aXIP binding to arrayed compounds – biochemical, NeuroSMM set, 635/667 nm fluorescence, primary screen (AID 1119).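 Further: probe is the protein aXip251-270 applied at 1 µg/mL to compound-printed slides; binding of probe to printed compounds measured as 667 nm fluorescence plus signal to noise.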 Particulars: small-molecule microarray, higher = more signal, called active from +8 up or from −8 down.
Experiment [2] in a line: probe aNOTCH3 binding on compound microarray – biochemical, small-molecule microarray, 635/667 nm fluorescence, primary screen (AID 1120).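 Further: probe is a biotin-tagged antibody raised against NOTCH3 rather than NOTCH3 protein; score merges spot fluorescence near 667 nm with spot signal to noise.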 Particulars: higher = more signal.
A short description of experiment [3]: probe aNOTCH2 binding on compound microarray – biochemical, small-molecule microarray, 635/667 nm fluorescence, primary screen (AID 1121).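 Further: score merges feature fluorescence read at 667 nm with its signal to noise.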 To be noted: higher = more signal.
Experiment [4] concerns the target Carbonic anhydrase 2 (Homo sapiens) (UniProt P00918). Nature of the experiment: compounds binding carbonic anhydrase 2 – biochemical, small-molecule microarray, Alexa647-labelled CAII, profiling panel (AID 1122). To be noted: CAII-A647 binding fluorescence, higher = more signal.
Experiment [5] in a line: COS7 lysate on small-molecule microarray, probe aHis, 635 nm (AID 1123).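 Further: z-score combines 667nm fluorescence intensity with signal-to-noise per printed compound spot.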 To be noted: COS7 cell lysate, fluorescence, higher = more signal.
Experiment [6] can be described thus: probe aLAP1 signal on lysate-treated microarray – cell lysate, small-molecule microarray, COS7 lysate, primary screen (AID 1124).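 Further: lysate comes from COS7 cells expressing LAP1 and is applied at 0.3 µg/mL; score merges spot fluorescence near 667 nm with signal-to-noise over triplicate slides.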 To be noted: probe aLAP1, fluorescence, higher = more signal.
For another experiment, the system named is Sam68 (KHDRBS1). Nature of the experiment: compounds binding KHDRBS1 protein – biochemical, small-molecule microarray, 635 nm fluorescence, primary screen (AID 1125).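 Further: score merges 667 nm channel intensity with signal to noise over triplicate slides.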 To be noted: higher = more signal.
Experiment [7] relates to Chordin-like protein 2 (CHRDL2). The experiment is described as follows: compounds binding chordin-like 2 – biochemical, small-molecule microarray, 635 nm fluorescence, primary screen (AID 1126).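 Further: printed compound slides probed with Chrdl2 protein at 4 µg/mL for 1 h at 4 C; score merges 667 nm emission intensity with signal to noise over three replicate slides.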 To be noted: fluorescence 635 nm, higher = more signal.
For experiment [8], the target named is Concanavalin-A (Canavalia ensiformis) (UniProt P02866). Nature of the experiment: compounds binding concanavalin A lectin – biochemical, small-molecule microarray, Alexa647 label, 635 nm, artefact control for SMM control protein annotation, primary screen (AID 1127).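 Further: z combines 667 nm emission intensity with signal-to-noise across three replicate slides.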 To be noted: ConA-A647 binding fluorescence, higher = more signal.
Chain of Concanavalin-A (Canavalia ensiformis) (P02866 whole entry, looked up): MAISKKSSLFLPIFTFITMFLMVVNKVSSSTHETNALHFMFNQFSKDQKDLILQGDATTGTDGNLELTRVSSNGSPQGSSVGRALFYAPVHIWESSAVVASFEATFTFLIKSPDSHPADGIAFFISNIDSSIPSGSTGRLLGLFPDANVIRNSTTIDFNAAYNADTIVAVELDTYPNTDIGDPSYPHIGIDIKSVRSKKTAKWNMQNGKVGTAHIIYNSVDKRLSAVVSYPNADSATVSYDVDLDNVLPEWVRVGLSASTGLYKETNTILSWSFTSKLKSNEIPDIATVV
Experiment [9] in a line: compounds binding Alexa647 anti-His antibody – biochemical, small-molecule microarray, 635 nm fluorescence, artefact control for SMM control protein annotation, primary screen (AID 1128).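 Further: score merges feature fluorescence with signal-to-noise for each printed compound spot.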 To be noted: higher = more signal.
Experiment [10] has as its system Human papillomavirus type 1a E7 protein (residues 1-88). The experiment is described as follows: HPV1a E7 small-molecule binders, primary screen, biochemical, small-molecule microarray, residues 1-88, 635 nm (AID 1129). To be noted: small-molecule microarray binding, fluorescence 635 nm; higher = more signal.
In experiment [11] the target is Focal adhesion kinase 1 (Homo sapiens) (UniProt Q05397). Nature of the experiment: PTK2 protein binding on printed compound slides – biochemical, small-molecule microarray, 635/667 nm fluorescence, BSA, DTT, primary screen (AID 1130).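 Further: composite of spot emission at 667 nm and signal to noise over triplicate slides.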 To be noted: 635 nm fluorescence, higher = more signal.
Chain of Focal adhesion kinase 1 (Homo sapiens) (Q05397 whole entry, looked up): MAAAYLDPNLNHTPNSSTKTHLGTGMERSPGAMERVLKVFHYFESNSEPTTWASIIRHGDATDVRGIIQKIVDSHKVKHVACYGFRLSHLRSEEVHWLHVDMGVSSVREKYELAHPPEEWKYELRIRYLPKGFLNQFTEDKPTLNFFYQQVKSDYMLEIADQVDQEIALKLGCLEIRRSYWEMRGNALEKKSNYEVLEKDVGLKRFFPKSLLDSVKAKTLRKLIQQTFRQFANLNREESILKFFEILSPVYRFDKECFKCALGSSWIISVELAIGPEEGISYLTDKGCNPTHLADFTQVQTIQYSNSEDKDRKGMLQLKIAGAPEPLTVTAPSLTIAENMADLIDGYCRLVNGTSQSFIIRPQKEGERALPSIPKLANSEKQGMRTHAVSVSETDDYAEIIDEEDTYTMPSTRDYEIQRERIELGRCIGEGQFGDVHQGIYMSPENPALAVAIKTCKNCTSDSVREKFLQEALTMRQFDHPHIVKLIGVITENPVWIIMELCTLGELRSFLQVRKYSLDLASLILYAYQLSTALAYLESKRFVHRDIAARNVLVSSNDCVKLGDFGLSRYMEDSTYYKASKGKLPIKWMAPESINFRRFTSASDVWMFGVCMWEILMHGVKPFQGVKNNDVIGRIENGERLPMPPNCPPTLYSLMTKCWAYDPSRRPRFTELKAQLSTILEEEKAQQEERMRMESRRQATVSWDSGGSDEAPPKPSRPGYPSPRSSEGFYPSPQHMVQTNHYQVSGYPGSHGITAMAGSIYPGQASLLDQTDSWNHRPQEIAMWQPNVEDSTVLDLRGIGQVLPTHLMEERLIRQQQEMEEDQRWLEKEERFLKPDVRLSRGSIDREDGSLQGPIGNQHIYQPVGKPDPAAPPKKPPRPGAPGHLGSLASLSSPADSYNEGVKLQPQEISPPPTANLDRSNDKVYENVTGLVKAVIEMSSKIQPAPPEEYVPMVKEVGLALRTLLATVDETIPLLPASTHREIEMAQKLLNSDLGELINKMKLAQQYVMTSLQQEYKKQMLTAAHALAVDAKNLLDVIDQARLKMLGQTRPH
Experiment [12] has as its system Fibrinogen (Alexa647-labelled). The experiment is described as follows: Alexa647-fibrinogen binding to printed small molecules – biochemical, small-molecule microarray, 635/667 nm fluorescence, artefact control for SMM control-protein annotation, profiling panel (AID 1131).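 Further: z-score merges 667 nm fluorescence with per-spot signal-to-noise over triplicate slides.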 To be noted: fibrinogen-A647 binding fluorescence, higher = more signal.
The target of experiment [13] is Follistatin (Homo sapiens) (UniProt P19883). Nature of the experiment: FST protein binding to printed compounds – biochemical, small-molecule microarray, 635/667 nm fluorescence, primary screen (AID 1132). To be noted: 635 nm fluorescence, higher = more signal.
Chain of Follistatin (Homo sapiens) (P19883 whole entry, looked up): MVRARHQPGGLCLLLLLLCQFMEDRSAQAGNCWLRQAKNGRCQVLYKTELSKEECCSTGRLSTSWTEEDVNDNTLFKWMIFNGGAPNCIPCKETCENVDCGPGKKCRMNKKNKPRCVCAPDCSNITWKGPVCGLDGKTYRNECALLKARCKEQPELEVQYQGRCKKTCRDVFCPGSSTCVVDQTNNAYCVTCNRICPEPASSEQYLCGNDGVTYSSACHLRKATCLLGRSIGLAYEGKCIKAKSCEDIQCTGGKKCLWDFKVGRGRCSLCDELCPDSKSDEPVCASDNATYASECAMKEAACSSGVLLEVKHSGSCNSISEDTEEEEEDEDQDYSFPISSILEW
The target of experiment [14] is Fibroblast growth factor 2 (Homo sapiens) (UniProt P09038). The experiment is described as follows: basic fibroblast growth factor binding to printed compounds – biochemical, small-molecule microarray, 635/667 nm fluorescence, primary screen (AID 1133). Particulars: FGF2, fluorescence 635/667, higher = more signal.
Chain of Fibroblast growth factor 2 (Homo sapiens) (P09038 whole entry, looked up): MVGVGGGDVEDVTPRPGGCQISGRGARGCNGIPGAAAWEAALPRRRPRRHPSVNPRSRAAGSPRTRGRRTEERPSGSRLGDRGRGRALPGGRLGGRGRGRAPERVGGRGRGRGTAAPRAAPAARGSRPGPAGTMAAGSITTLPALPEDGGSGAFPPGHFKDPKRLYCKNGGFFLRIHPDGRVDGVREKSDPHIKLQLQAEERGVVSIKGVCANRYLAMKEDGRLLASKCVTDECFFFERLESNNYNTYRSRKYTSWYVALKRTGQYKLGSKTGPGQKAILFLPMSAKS
Experiment [15] is described as follows: JC-1 mitochondrial potential readout, lung cancer cells – cell-based, A549, JC-1 fluorescence, basal, 24 h, 100 nL, profiling panel (AID 1138).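 Further: A549 lung adenocarcinoma cells under basal conditions with no added stimulus; test concentration not given here.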 Particulars: higher = more signal.
Another experiment has as its system Lefty1. The experiment is described as follows: Lefty1 protein binding to printed compounds – biochemical, small-molecule microarray, 635/667 nm fluorescence, primary screen (AID 1139). To be noted: fluorescence 635/667, higher = more signal.
The test system of experiment [16] is wheat germ agglutinin (Triticum aestivum), Alexa647-labelled. Nature of the experiment: Alexa647-WGA lectin binding to printed small molecules – biochemical, small-molecule microarray, 635/667 nm fluorescence, artefact control for SMM control-protein annotation, profiling panel (AID 1140).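 Further: score merges 667 nm feature emission with signal to noise over triplicate slides.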 To be noted: WGA-A647 binding, 635 nm fluorescence, higher = more signal.

Experiment [17] deals with Luciferin 4-monooxygenase (Photinus pyralis) (UniProt P08659). Nature of the experiment: inhibition of purified Photinus pyralis luciferase – biochemical, luminescence, purified enzyme, 2006 set, primary screen (AID 1141).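 Further: cell-free assay with purified firefly luciferase at 100 ng per well in PBS; test concentration not given here.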 To be noted: purified firefly luciferase, SteadyGlo luminescence, 30 min; higher = more signal, called active from +8 up or from −8 down.
Chain of Luciferin 4-monooxygenase (Photinus pyralis) (P08659 whole entry, looked up): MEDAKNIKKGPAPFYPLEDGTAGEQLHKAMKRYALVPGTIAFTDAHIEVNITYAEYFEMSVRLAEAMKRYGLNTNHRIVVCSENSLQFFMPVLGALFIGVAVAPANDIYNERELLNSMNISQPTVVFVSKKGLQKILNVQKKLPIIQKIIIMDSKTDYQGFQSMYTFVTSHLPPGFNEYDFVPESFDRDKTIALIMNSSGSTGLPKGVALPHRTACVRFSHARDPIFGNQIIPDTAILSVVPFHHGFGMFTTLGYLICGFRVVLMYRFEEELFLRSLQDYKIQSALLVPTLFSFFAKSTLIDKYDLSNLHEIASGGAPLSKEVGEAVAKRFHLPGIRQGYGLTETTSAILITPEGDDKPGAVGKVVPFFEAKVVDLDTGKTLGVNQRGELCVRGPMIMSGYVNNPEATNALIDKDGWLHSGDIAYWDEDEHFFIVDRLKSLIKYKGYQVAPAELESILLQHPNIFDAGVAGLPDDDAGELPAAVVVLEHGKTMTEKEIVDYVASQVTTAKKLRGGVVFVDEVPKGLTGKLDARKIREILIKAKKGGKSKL

SMILES strings stand for the structures. The source made the active and inactive calls.

Chain of Albumin (Bos taurus) (P02769 whole entry, looked up): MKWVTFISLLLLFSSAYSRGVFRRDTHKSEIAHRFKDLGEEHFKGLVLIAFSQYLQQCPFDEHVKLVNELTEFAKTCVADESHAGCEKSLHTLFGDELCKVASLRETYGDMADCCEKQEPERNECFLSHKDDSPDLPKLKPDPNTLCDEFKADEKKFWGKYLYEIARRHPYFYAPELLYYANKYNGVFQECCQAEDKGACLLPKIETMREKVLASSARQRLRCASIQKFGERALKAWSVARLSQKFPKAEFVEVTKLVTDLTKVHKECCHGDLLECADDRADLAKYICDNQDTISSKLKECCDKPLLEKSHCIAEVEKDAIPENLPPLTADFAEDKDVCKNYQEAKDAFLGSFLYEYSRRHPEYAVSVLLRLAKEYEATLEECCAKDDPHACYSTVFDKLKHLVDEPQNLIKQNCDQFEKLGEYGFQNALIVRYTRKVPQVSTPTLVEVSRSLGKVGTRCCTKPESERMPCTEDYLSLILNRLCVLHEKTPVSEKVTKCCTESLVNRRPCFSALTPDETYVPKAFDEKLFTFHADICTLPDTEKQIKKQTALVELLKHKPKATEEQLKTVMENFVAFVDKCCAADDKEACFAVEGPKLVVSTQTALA

For the compound `C[C@@H]1C=CCC(=O)OC[C@H](C)C(=O)N2CCC[C@H]2C(=O)OC1`, the composite z-score in the experiment with Albumin (Bos taurus) is -0.12; in experiment [2], -0.143; in [3] it was -0.0338; in experiment [4] it was -0.0527; in experiment [5], -0.0199; in experiment [6] it was 0.0742. In addition, the composite z-score in the experiment with Sam68 (KHDRBS1) is 1.14; in experiment [7], 1.58; in [8], 0.182; in [9], 2.67; in experiment [10] it was 0.589; in experiment [11] it was -0.344. For the same compound, the composite z-score in experiment [12] was -0.592; in experiment [13], 1.31; in experiment [14], 1.74; with Lefty1, 1.59; in [16], -0.273. Also, in [1], the composite Z-score was 0.608 (inactive). The z-score is -0.741 in experiment [15] and 1.1 (inactive) in experiment [17].
As to `CCc1cc2c(nc1CC)CCN(CCC(C)=NOC[C@@H](O)COCc1ccco1)C2`, the composite z-score is -0.576 with Albumin (Bos taurus); 1.03 in [2]; 0.31 in [3]; 0.193 in experiment [4]; -0.988 in [5]; 0.377 in experiment [6]. The composite z-score with Sam68 (KHDRBS1) was 0.226; in experiment [7], 1.57; in experiment [8], 0.212; in experiment [9], 1.31; in [10], -0.952; in experiment [11] it was -0.439. Also, the composite z-score in experiment [12] was -0.19; in [13] it was 1.47; in experiment [14] it was 1.53; with Lefty1 it was 1.53; in experiment [16], 0.182. Moreover, the composite Z-score in [1] was -0.206 (inactive). Also, the z-score is 1.69 in experiment [15] and -0.85 (inactive) in experiment [17].
For the compound `CCOC(=O)NN=C1C[C@@H](O)[C@@H](O)[C@@H]2[C@@H]3C(=O)N(C4CCCCC4)C(=O)[C@@H]3CC[C@@H]12`, the composite z-score with Albumin (Bos taurus) is 0.272; in experiment [2] it was -0.0598; in experiment [3], -0.0534; in experiment [4], 0.0286; in experiment [5], -0.636; in experiment [6] it was 1.25. The composite z-score is 0.39 in the experiment with Sam68 (KHDRBS1); 0.645 in [7]; 0.616 in [8]; 0.327 in [9]; -0.18 in experiment [10]; 0.287 in [11]. For the same compound, the composite z-score in experiment [12] worked out at 0.5; in experiment [13], 0.267; in experiment [14] it was 0.365; in the experiment on Lefty1, 0.319; in experiment [16], 0.0034. Also, the composite Z-score in experiment [1] is -0.288 (inactive). Also, the z-score is 0.497 in experiment [15] and -0.182 (inactive) in experiment [17].
Take `COCCOC(=O)N1C(=O)[C@@]2(c3cc(C#CCNC(N)=O)ccc31)[C@H](c1ccc(O)cc1)N1[C@H](c3ccccc3)[C@H](c3ccccc3)OC(=O)[C@H]1[C@@H]2C(=O)N1CCCCCCC1`: the composite z-score in the experiment with Albumin (Bos taurus) was -0.466; in experiment [2] it was 0.207; in [3] it was -0.108; in experiment [4] it was 0.244; in [5], 0.734; in [6] it was 0.382. The composite z-score in the experiment on Sam68 (KHDRBS1) was 1.3; in experiment [7], 1.15; in experiment [8], 0.615; in [9], 0.127; in experiment [10] it was 0.857; in experiment [11], 0.14. In addition, the composite z-score came out at 0.606 in experiment [12]; 1.3 in [13]; 1.5 in experiment [14]; 1.05 with Lefty1; 0.566 in [16]. Further, the composite Z-score in experiment [1] is -0.624 (inactive). Further, the results for the z-score in [15] and in experiment [17] were -1.18 and 0.629 (inactive), respectively.
For the compound `CC(C)[Si]1(C(C)C)O[C@@H](c2ccccc2)c2cc(C3CC3)nc(-c3ccccc3)c21`, the composite z-score was 0.23 with Albumin (Bos taurus); -0.16 in experiment [2]; -0.102 in experiment [3]; -0.169 in experiment [4]; 0.423 in experiment [5]; 0.202 in [6]. Further, the composite z-score is -0.308 in the experiment with Sam68 (KHDRBS1); 0.324 in experiment [7]; -0.77 in [8]; -0.829 in [9]; -0.466 in [10]; -0.925 in experiment [11]. In addition, the composite z-score is 0.412 in experiment [12]; -0.165 in [13]; -0.246 in [14]; -0.198 in the experiment with Lefty1; 0.105 in [16]. For the same compound, the composite Z-score in experiment [1] is -0.773 (inactive). For the same compound, the figures for the z-score in [15] and in [17] were -0.271 and -0.471 (inactive), respectively.
For the compound `CCc1cc2c(nc1CC)CCN(CCC(C)=NO[C@@H](C)c1cc(-c3c(C)cc(C)cc3C)no1)C2`, the composite z-score in the experiment with Albumin (Bos taurus) was 0.417; in experiment [2] it was -0.146; in experiment [3], -0.0649; in [4] it was -0.195; in [5] it was 0.778; in [6], -0.126. The composite z-score with Sam68 (KHDRBS1) was 0.353; in experiment [7], -0.121; in experiment [8], 0.765; in experiment [9] it was 0.0635; in [10] it was -0.22; in experiment [11], -0.0159. For the same compound, the composite z-score in experiment [12] is 0.397; in experiment [13] it was -0.265; in experiment [14], -0.2; with Lefty1, 0.388; in experiment [16], 0.0999. In addition, the composite Z-score in experiment [1] was -0.128 (inactive). The z-score in [15] was 1.69; in experiment [17] it was -0.887 (inactive).

For the origin of these results see PubChem BioAssay.
